Measurements published in PubChem BioAssay (NCATS).
A number with no mark means an inactive call. Inconclusive results are not listed. Where a call stands in place of a potency, no number is given. The source made the active and inactive calls. Unless noted, calls come from the whole dose curve; as a rule, active = well fitted curve in the direction sought with a large enough effect; inconclusive = small, poorly fitted or top-dose-only effect, or another doubt; inactive = no such curve, though single readings can be large; an effect the other way counts as inactive or inconclusive.

What was measured:
[1] = Confirmation and Secondary Assay for Modulators of Hemoglobin Beta Chain Splicing at IVS2 654 locus (AID 910);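 note: HeLa cells stably carrying EGFP split by mutant beta-globin IVS2-654 intron; per-well total GFP intensity by laser scanning cytometry after 2-day treatment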;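 note: potency is the fitted concentration of half-maximal effect; potency of activators that raise GFP signal by restoring correct splicing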
How it was run: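 Readout: per-well total peak green fluorescence (488 nm ex, 500–520 nm em) from objects 5–250 µm, reflecting correct splicing of an EGFP-654 reporter. Compounds were applied for 2 days at 37 °C to overnight-plated HeLa EGFP-654 cells; controls were DMSO and 500 nM IVS2-654 PNA.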

[2] = Confirmation and Secondary Assay for Modulators of Hemoglobin Beta Chain Splicing at IVS2 705 locus (AID 930);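 note: HeLa cells stably expressing the EGFP-705 splicing reporter; GFP fluorescence per well restored by corrected splicing of the IVS2-705 intron in EGFP; series mostly up to about 46 µM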
How it was run: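 HeLa IVS2-705 EGFP reporter cells, 500/well, compound 2 d at 37C; correct splicing yields fluorescent EGFP. Control: 500 nM antisense PNA. Read-out: total peak GFP intensity.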

[3] = biological target: Ubiquitin carboxyl-terminal hydrolase 1 (Homo sapiens) (UniProt O94782); experiment: Inhibitors of USP1/UAF1: Pilot qHTS (AID 504865); note: nearly all actives have a fitted effect of over 35% in size; note: potency is the fitted concentration of half-maximal effect
Sequence of Ubiquitin carboxyl-terminal hydrolase 1 (Homo sapiens) (O94782 whole entry, looked up): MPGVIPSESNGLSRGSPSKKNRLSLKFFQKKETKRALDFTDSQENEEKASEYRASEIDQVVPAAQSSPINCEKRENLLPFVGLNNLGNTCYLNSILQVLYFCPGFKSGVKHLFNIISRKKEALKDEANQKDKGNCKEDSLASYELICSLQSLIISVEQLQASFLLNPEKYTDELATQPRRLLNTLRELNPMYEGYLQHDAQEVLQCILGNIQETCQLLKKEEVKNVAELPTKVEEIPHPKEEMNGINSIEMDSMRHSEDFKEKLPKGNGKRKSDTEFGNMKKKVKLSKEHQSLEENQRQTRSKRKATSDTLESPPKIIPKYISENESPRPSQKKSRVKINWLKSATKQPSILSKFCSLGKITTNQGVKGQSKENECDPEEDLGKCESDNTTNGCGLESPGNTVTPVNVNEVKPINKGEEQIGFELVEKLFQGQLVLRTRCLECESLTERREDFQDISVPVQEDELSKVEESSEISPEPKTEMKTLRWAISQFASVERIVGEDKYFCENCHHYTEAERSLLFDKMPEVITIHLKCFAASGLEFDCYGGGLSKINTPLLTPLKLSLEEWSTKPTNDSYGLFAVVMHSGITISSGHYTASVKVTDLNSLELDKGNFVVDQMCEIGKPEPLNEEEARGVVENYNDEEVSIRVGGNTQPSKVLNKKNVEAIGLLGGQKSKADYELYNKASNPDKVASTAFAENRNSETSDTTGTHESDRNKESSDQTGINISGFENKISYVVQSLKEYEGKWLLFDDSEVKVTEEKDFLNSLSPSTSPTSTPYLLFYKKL
How it was run: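 In 50mM HEPES pH 7.8 containing 0.5mM EDTA, 1mM TCEP, 0.1 mg/ml BSA and 0.01% Tween-20, 1nM USP1/UAF1 is exposed to compound for 15 min, then Ub-Rho (150nM final) is added and fluorescence is read over time.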

[4] = biological target: Bile acid receptor (Homo sapiens) (UniProt Q96RI1); experiment: qHTS assay for small molecule agonists of farnesoid X receptor signaling (AID 588527; calls by dose curve; note: series mostly up to about 77 µM); details: HEK293T FXR-UAS-bla, beta-lactamase ratio, 16 h; activation: active compounds read high
Sequence of Bile acid receptor (Homo sapiens) (Q96RI1 whole entry, looked up): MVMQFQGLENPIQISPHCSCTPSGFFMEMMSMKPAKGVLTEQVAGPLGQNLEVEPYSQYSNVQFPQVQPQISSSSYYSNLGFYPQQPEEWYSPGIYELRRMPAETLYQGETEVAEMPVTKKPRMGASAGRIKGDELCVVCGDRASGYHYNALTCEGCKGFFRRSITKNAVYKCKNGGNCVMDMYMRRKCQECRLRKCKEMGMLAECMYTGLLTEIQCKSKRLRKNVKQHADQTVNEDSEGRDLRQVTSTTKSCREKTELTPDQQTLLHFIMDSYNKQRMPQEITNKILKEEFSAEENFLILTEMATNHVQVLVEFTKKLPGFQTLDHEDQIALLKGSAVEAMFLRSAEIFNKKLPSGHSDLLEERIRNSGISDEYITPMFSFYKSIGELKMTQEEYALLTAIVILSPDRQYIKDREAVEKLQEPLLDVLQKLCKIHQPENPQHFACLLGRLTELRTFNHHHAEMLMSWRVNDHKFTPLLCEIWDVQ
How it was run: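 Read-out: beta-lactamase reporter fluorescence with CCF4 substrate in GeneBLAzer FXR-UAS-bla HEK293T cells, after 16 h compound exposure at 37 C. Response scaled between DMSO basal (0%) and chenodeoxycholic acid at 100 uM (100%).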

[5] = biological target: Peroxisome proliferator-activated receptor gamma (Homo sapiens) (UniProt P37231); experiment: qHTS assay for small molecule antagonists of peroxisome proliferator-activated receptor gamma signaling (AID 588537; active = well fitted inhibition curve with a large enough effect in the signal ratio, with a control signal flat, not every such curve was filed as active; the % refers to the signal ratio; note: potency is the fitted concentration of half-maximal effect)
Sequence of Peroxisome proliferator-activated receptor gamma (Homo sapiens) (P37231 whole entry, looked up): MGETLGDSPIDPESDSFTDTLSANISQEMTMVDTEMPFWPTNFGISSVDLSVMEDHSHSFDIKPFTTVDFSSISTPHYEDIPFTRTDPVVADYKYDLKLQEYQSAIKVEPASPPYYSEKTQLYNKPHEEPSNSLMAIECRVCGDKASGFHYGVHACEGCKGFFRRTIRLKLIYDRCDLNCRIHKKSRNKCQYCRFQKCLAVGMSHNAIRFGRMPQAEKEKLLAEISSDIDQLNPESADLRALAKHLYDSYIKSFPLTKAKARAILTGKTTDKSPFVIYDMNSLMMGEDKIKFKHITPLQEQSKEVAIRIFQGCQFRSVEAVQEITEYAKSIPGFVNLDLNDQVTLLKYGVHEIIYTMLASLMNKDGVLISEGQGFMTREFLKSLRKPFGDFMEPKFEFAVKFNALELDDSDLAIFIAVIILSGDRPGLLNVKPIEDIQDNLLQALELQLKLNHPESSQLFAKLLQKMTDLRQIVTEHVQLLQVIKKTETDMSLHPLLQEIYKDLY
How it was run: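 Antagonist mode, beta-lactamase reporter in HEK293; charcoal/dextran FBS 1%; 3000 cells/well, 37 C 6-6.5 h; cpd titration + rosiglitazone 50 nM final, 16 h 37 C; CCF4, 2 h RT; 460/530 nm; Hill fit → IC50, efficacy.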

[6] = biological target: Nuclear receptor subfamily 1 group I member 2 (Rattus norvegicus) (UniProt Q9R1A7); experiment: qHTS assay for small molecule activators of the rat pregnane X receptor (rPXR) signaling pathway (AID 651751; call rule not given here); details: rPXR reporter cells, luciferase (One-Glo), 24 h
Sequence of Nuclear receptor subfamily 1 group I member 2 (Rattus norvegicus) (Q9R1A7 whole entry, looked up): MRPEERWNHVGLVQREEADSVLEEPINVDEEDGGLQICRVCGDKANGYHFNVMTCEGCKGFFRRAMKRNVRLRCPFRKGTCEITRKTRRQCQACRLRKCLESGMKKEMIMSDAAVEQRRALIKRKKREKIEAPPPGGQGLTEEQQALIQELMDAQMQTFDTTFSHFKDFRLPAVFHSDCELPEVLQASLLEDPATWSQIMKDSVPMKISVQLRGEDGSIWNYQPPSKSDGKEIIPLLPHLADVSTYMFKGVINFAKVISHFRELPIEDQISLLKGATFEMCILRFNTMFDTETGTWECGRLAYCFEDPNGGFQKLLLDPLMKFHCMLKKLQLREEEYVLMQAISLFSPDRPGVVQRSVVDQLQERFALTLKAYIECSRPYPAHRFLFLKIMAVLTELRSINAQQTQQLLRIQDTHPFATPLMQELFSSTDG

[7] = qHTS assay for small molecule activators of the human pregnane X receptor (PXR) signaling pathway (AID 720659; call rule not given here)
[8] = biological target: Cytochrome P450 3A4 (Homo sapiens) (UniProt P08684); experiment: qHTS Assay for Activators of Cytochrome P450 3A4 (AID 885); note: nearly all actives have a fitted effect of over 65% in size
Sequence of Cytochrome P450 3A4 (Homo sapiens) (P08684 whole entry, looked up): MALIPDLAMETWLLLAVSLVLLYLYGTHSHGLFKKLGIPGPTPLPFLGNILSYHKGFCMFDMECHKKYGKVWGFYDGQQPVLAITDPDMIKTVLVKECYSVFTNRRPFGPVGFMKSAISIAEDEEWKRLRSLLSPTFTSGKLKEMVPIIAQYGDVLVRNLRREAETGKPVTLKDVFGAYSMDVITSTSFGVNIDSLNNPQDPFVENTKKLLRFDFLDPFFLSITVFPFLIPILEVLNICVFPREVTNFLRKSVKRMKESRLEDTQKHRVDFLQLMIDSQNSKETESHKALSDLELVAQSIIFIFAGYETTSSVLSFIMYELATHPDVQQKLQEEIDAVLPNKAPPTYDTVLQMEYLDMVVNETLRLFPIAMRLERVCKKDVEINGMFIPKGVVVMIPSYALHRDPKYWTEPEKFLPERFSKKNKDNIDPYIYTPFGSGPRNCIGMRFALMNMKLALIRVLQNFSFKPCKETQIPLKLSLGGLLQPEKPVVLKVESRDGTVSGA
How it was run: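 Steps: enzyme/substrate mix dispensed; compound added, 10 min RT; NADPH regeneration solution added, 60 min RT; luciferin detection buffer stops reaction; 20 min later luminescence measured.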

With `O=C1C=C2C(=CCOC2O)O1` (stereo not given) the Potency [1] was “inactive”, the outcome [2] was “inactive” and the Potency [3] was 50.1 µM (active). The activation [4] was -4.19%, the Potency [5] was 20 µM (active) and the max response [6] was -14.8%. For the same compound, the outcome [7] was “inactive”.

For `C=CCN1CC[C@]23c4c5ccc(O)c4OC2C(=O)CC[C@]3(O)C1C5` (stereo not given in full), the Potency [1] was “inactive”, the outcome [2] was “inactive” and the Potency [3] was “inactive”.

With `COC(=O)/C(C)=C\CC12OC(C)(C)C3CC(C=C4C(=O)c5c(OC)c6c(c(CC=C(C)C)c5OC431)OC(C)(CCC=C(C)C)C=C6)C2=O` (stereo not given) the Potency [1] was “inactive”, the outcome [2] was “inactive” and the Potency [3] was 39.8 µM (active).

In the case of `CC(=O)Oc1c2c(c(CC=C(C)C)c3c1C(=O)C1=CC4CC5C(C)(C)OC(C/C=C(\C)C(=O)O)(C4=O)[C@]15O3)OC(C)(CCC=C(C)C)C=C2` (stereo not given in full), the Potency [1] is reported as “inactive”, the outcome [2] is reported as “inactive” and the Potency [3] is reported as 12.6 µM (active).

With `CN1[C@H]2CC(OC(=O)[C@H](CO)c3ccccc3)C[C@H]1[C@H]1O[C@H]12` (stereo not given in full) the Potency [3] was “inactive”.

With `CC[C@]1(O)CC(O[C@@H]2CC(N(C)C)C(O)C(C)O2)c2c(cc3c(c2O)C(=O)c2c(O)cccc2C3=O)C1C(=O)OC` (stereo not given in full) the Potency [8] was “inactive”, the Potency [1] was 15.8 µM (active) and the Potency [3] was 56.2 µM (active).

With `CC(=O)OCC1=C(C(=O)O)N2C(=O)C(NC(=O)CCCC(N)C(=O)O)C2SC1` (stereo not given) the Potency [1] was “inactive”, the outcome [2] was “inactive” and the Potency [3] was “inactive”.

For `CC1CC(Cl)CCC1C(=O)OC(C)(C)C` (stereo not given), the Potency [1] was “inactive”, the outcome [2] was “inactive” and the Potency [3] was “inactive”.

With `CN(C)C1C(=O)C(C(N)=O)=C(O)[C@@]2(O)C(=O)C3=C(O)c4c(O)cccc4[C@@](C)(O)C3CC12` (stereo not given in full) the Potency [1] was “inactive”, the outcome [2] was “inactive” and the Potency [3] was “inactive”.

For `COc1ccc(C(=O)O)cc1OC`, the Potency [1] was “inactive”, the outcome [2] was “inactive” and the Potency [3] was “inactive”.

In the case of `CCC1C(=O)OC[C@H]1Cc1cncn1C` (stereo not given in full), the Potency [8] is reported as “inactive”, the Potency [1] is reported as “inactive” and the outcome [2] is reported as “inactive”. The Potency [3] was “inactive”.

With `C[C@@]12C=CC(=O)C=C1CCC1C2CC[C@]2(C)C(=O)CCC12` (stereo not given in full) the Potency [1] was “inactive”, the outcome [2] was “inactive” and the Potency [3] was “inactive”.

For `CN(CCC(N)CC(=O)NC1C=CC(n2ccc(N)nc2=O)OC1C(=O)O)C(=N)N` (stereo not given), the Potency [8] was “inactive”, the Potency [1] was “inactive” and the outcome [2] was “inactive”. For the same compound, the Potency [3] was “inactive”.

In the case of `CC1CC(C)C(=O)[C@H](C(O)CC2CC(=O)NC(=O)C2)C1` (stereo not given in full), the Potency [1] is reported as “inactive”, the outcome [2] is reported as “inactive” and the Potency [3] is reported as “inactive”.

For `COC(=O)[C@]1(C)CC[C@@]2(C)CC[C@@]3(C)C4=CC=C5C(=CC(=O)C(O)=C5C)[C@@]4(C)CC[C@@]3(C)C2C1` (stereo not given in full), the Potency [8] was “inactive”, the Potency [1] was “inactive” and the outcome [2] was “inactive”. The Potency [3] was 44.7 µM (active).

For `OCC(O)Cc1ccc2c(c1)OCO2` (stereo not given), the Potency [8] was “inactive”, the Potency [1] was “inactive” and the outcome [2] was “inactive”. For the same compound, the Potency [3] was “inactive”.

In the case of `CC1(C)C(C(Cl)Cl)C2(Cl)C(Cl)C(Cl)C1(Cl)C2(Cl)Cl` (stereo not given), the Potency [8] is reported as “inactive”, the Potency [1] is reported as “inactive” and the outcome [2] is reported as “inactive”. The Potency [3] was “inactive”.

With `CCC1C2CC3C4N(C)c5ccccc5[C@]45CC(C2C5O)N3C1O` (stereo not given in full) the Potency [1] was “inactive”, the outcome [2] was “inactive” and the Potency [3] was “inactive”.

With `COc1c2c(c(CC=C(C)C)c3oc(=O)c(-c4ccc(O)cc4)c(O)c13)OC(C)(C)C=C2` the Potency [8] was “inactive”, the Potency [1] was “inactive” and the outcome [2] was “inactive”. The Potency [3] was 79.4 µM (active).
